The source of these data is PubChem BioAssay (Tox21).

Unmarked numbers belong to inactive results. Results filed as inconclusive are left out. The source made the active and inactive calls. Unless noted, the call rests on the fitted dose curve; in most records, active means well fitted curve in the direction sought with a large enough effect in the repeat runs; inconclusive means weak or mixed curves; inactive means no such curve, though single readings can be large; an effect the other way counts as inactive or inconclusive.

Assay [1] is described as follows: qHTS assay to identify small molecule antagonists of the androgen receptor (AR) signaling pathway using the MDA cell line in the presence of 0.5 nM R1881 - cell viability counter screen (AID 1259242). Further: nearly all actives have a fitted effect of over 45% in size. Further: potency means the concentration at half of the fitted maximal effect. The method, boiled down:
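Cytotoxicity toward MDA-kb2 cells is measured by CellTiter-Fluor live-cell protease fluorescence after 16 hr compound exposure at 37C in the presence of 0.5 nM R1881 stimulator.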
In general terms: qHTS replaces the single test concentration by a dilution series.

A short description of assay [2]: qHTS assay to identify small molecule phospholipidosis (PLD) inducers (AID 1259344; active means well fitted curve in the direction sought with a large enough effect; an effect the other way counts as inactive or inconclusive; further: potency means the concentration at half of the fitted maximal effect). The method, boiled down: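 Quantitative HTS in HepG2: compound plus LipidTOX Red dye for 24 h, paraformaldehyde fixation with Hoechst 33342, widefield high-content imaging; amiodarone as positive and DMSO as negative control.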
The nature of assay [3]: qHTS assay to identify small molecule HDAC inhibitors (AID 1259364). Further: top concentration of the series differs between compounds; nearly all actives have a fitted effect of over 45% in size. The procedure, abridged: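 Homogeneous cell-based luminescent assay of endogenous class I/II HDAC activity; HCT-116 cells, 2 h compound exposure, 30 min HDAC-Glo development at RT.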
A short description of assay [4]: qHTS assay to identify small molecule HDAC inhibitors - cell viability counter screen (AID 1259365). Further: series mostly up to about 92 µM; nearly all actives have a fitted effect of over 50% in size. The procedure, abridged: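 HCT-116 wild-type, overnight attachment; 2hr drug exposure, 37C; CellTiter-Glo luminescent ATP readout after 30min RT.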
Assay [5] in a line: qHTS assay to identify small molecule antagonists of the sonic hedgehog signaling (Shh) pathway - cell viability counter screen (AID 1259367). Further: nearly all actives have a fitted effect of over 55% in size. Further: potency means the concentration at half of the fitted maximal effect. The procedure, abridged: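 Seed 3T3 Gli1-Luc cells at 2,000 per well; incubate 4 hr; add compound in DMSO, then conditioned medium; incubate at 37C with 5% CO2; add CellTiter-Fluor after 23 hr; read fluorescence 1 hr later.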
Assay [6] is described as follows: qHTS assay to identify small molecule agonists of the sonic hedgehog signaling (Shh) pathway (AID 1259368; calls by dose curve;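 further: NIH/3T3-derived 3T3Gli1-Luc cells carrying a stable Gli1-driven firefly luciferase reporter; series mostly up to about 92 µM; nearly all actives have a fitted effect of over 15% in size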). The procedure, abridged:
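Steps: seed 3T3 Gli1-Luc cells, incubate 4 hr at 37 C, pin-transfer compounds in DMSO alongside a positive control, incubate 24 hr, add luciferase detection reagent, wait 30 min at room temperature, read luminescence.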

Assay [7] in a line: qHTS assay to identify small molecule agonists of the estrogen receptor beta (ER-beta) signaling pathway - cell viability counter screen (AID 1259380). Further: nearly all actives have a fitted effect of over 30% in size. The method, boiled down: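 Same-well viability counter screen. Cells: ER-beta-UAS-bla HEK293T, plated 6 hr before compound, in 2% charcoal-stripped FBS. Compound exposure 16 hr, 37C; viability by CellTiter-Glo luminescence after 30 min at room temperature.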

Assay [8] in a line: qHTS assay to identify small molecule antagonists of the estrogen receptor beta (ER-beta) signaling pathway - cell viability counter screen (AID 1259382). Further: series mostly up to about 92 µM; nearly all actives have a fitted effect of over 55% in size. The procedure, abridged: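 Following a 6 hr plating period, HEK293T cells carrying a UAS-driven beta-lactamase reporter under ER-beta control received compounds and 1nM E2 (final). After 16 hr at 37C and 2 hr substrate loading, CellTiter-Glo luminescence indicated viability.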

The target in assay [9] is Estrogen receptor (Homo sapiens) (UniProt P03372). In words: qHTS assay to identify small molecule agonists of the estrogen receptor alpha (ER-alpha) signaling pathway in the presence of an antagonist (AID 1259383; calls by dose curve; further: top concentration of the series differs between compounds; nearly all actives have a fitted effect of over 15% in size). The procedure, abridged:
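Cells are hormone-deprived for 5 days (charcoal-stripped FBS, no phenol red), plated for 24hr, spiked with 10.0nM ICI-182,780, then dosed at 15 concentrations. After 22hr at 37C, ONE-Glo luminescence reports ERE-luciferase activity.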

Assay [10] in a line: qHTS assay to identify small molecule antagonists of the sonic hedgehog signaling (Shh) pathway (AID 1259369; calls by dose curve; further: nearly all actives have a fitted effect of over 45% in size; further: potency means the concentration at half of the fitted maximal effect). The method, boiled down:
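Inhibition of Shh signalling is measured as reduced Gli1-response-element firefly luciferase output in an NIH/3T3-derived stable reporter clone stimulated with conditioned medium for 24hr.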

Assay [11] concerns the target Estrogen receptor beta (Homo sapiens) (UniProt Q92731). Briefly: qHTS assay to identify small molecule agonists of the estrogen receptor beta (ER-beta) signaling pathway (AID 1259377; active means well fitted activation curve with a large enough effect in the signal ratio in the repeat runs, not every such curve was filed as active; the % refers to the signal ratio). The method, boiled down: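 qHTS in ER-beta-UAS-bla HEK293T cells: 6 hr settling, then 16 hr compound at 37C, then LiveBLAzer substrate 2 h at RT before fluorescence reading.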
Assay [12] shares this target. Briefly: qHTS assay to identify small molecule antagonists of the estrogen receptor beta (ER-beta) signaling pathway (AID 1259378; active means well fitted inhibition curve with a large enough effect in the signal ratio in the repeat runs, not every such curve was filed as active; the % refers to the signal ratio). The procedure, abridged:
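ER-beta-UAS-bla HEK293T cells in 2% charcoal-stripped FBS medium treated with compound plus 1nM final 17-beta-estradiol for 16 hr at 37C. Beta-lactamase reporter read by FRET substrate fluorescence after 2 hours at room temperature.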

The nature of assay [13]: qHTS assay to identify small molecule agonists of the androgen receptor (AR) signaling pathway in the presence of an antagonist - cell viability counter screen (AID 1259379). Further: nearly all actives have a fitted effect of over 25% in size. Further: potency means the concentration at half of the fitted maximal effect. The procedure, abridged: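 Fluorescence from CellTiter-Fluor, added after 15 hr and read 1 hr later, gave cell viability. Cells were MDA-kb2 exposed to compounds (15 concentrations) in the presence of 3.0uM nilutamide at 37C, 0% CO2.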

Assay [14] addresses Thyrotropin receptor (Homo sapiens) (UniProt P16473). In words: qHTS assay to identify small molecule antagonists of the thyroid stimulating hormone receptor (TSHR) signaling pathway (AID 1259385; calls by dose curve; further: nearly all actives have a fitted effect of over 20% in size; further: potency means the concentration at half of the fitted maximal effect). The method, boiled down:
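TSHR-HEK293 cells (800/well) plated 18 h, then compounds with Ro20-1724 and TSH at 1.5 ng/mL final, 30 min at room temperature. cAMP quantified by HTRF (cAMP-d2/anti-cAMP-cryptate, 1 h); 15 concentrations in triplicate.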

A short description of assay [15]: qHTS assay to identify small molecule agonists of the sonic hedgehog signaling (Shh) pathway - cell viability counter screen (AID 1259366). Further: nearly all actives have a fitted effect of over 50% in size. The method, boiled down: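 Compounds in DMSO were pin-transferred onto 3T3 Gli1-Luc cells that had settled 4hr; plates then stood 24hr at 37C and 5% CO2. One hour before the end, CellTiter-Fluor was added and fluorescence recorded.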

The nature of assay [16]: qHTS assay to identify small molecule agonists or antagonists of the thyroid stimulating hormone receptor (TSHR) signaling pathway - wild type cell line counter screen (AID 1259384; calls by dose curve). The method, boiled down: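 Wild-type Hek293 cells, 800/well, 18 h at 37C, then compound with Ro20-1724 for 30 min RT. cAMP by HTRF (cAMP-d2/anti-cAMP cryptate), 1 h RT, fluorescence read. 15 concentrations, triplicates.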

Assay [17] has as its target Androgen receptor (Homo sapiens) (UniProt P10275). In words: qHTS assay to identify small molecule antagonists of the androgen receptor (AR) signaling pathway using the MDA cell line in the presence of 0.5 nM R1881 (AID 1259243). Further: nearly all actives have a fitted effect of over 50% in size. Further: potency means the concentration at half of the fitted maximal effect. The procedure, abridged:
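Steps: seed MDA-kb2 cells, incubate 5 hr at 37C; pin-transfer compounds in DMSO; add R1881 to 0.5 nM final; incubate 16 hr; add ONE-Glo, wait 30 min at room temperature; read luminescence.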

For assay [18], the target named is Estrogen receptor (Homo sapiens) (UniProt P03372). In words: qHTS assay to identify small molecule antagonists of the estrogen receptor alpha (ER-alpha) signaling pathway using the BG1 cell line in the presence of 0.1 nM 17-beta-estradiol (AID 1259244). Further: nearly all actives have a fitted effect of over 50% in size. The procedure, abridged:
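After 5 days in hormone-depleted medium (charcoal-stripped serum, no phenol red), VM7Luc4E2 cells were seeded, incubated 24 h, then co-treated with compound and 0.1 nM (final) estradiol for 22 h before luminescence detection.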

Assay [19] addresses Androgen receptor (Homo sapiens) (UniProt P10275). In words: qHTS assay to identify small molecule agonists of the androgen receptor (AR) signaling pathway in the presence of an antagonist (AID 1259381; calls by dose curve; further: nearly all actives have a fitted effect of over 15% in size). The procedure, abridged: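 Cells are MDA-kb2 (human breast carcinoma, MMTV-luc, AR/GR responsive). Nilutamide is present at 3.0uM final throughout; compounds are added at 15 concentrations and incubated 16hr at 37C before ONE-Glo luminescence detection.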
On the % scale 0 is the no-effect control and ±100 the full control effect.

Chain of Estrogen receptor beta (Homo sapiens) (Q92731 whole entry, looked up): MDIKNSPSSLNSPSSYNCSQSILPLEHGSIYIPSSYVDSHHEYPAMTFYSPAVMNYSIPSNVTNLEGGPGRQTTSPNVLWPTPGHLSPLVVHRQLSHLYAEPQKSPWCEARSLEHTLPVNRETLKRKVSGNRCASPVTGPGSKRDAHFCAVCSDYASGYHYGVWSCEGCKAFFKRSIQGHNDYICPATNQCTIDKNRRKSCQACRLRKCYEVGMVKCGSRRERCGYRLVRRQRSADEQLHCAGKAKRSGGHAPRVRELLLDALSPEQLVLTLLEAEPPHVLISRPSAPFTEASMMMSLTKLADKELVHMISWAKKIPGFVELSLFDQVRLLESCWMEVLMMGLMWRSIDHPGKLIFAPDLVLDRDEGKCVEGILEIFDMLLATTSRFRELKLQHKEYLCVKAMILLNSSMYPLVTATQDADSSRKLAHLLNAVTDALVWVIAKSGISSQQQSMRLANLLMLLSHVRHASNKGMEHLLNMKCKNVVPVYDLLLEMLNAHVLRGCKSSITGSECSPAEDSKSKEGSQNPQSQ
Chain of Estrogen receptor (Homo sapiens) (P03372 whole entry, looked up): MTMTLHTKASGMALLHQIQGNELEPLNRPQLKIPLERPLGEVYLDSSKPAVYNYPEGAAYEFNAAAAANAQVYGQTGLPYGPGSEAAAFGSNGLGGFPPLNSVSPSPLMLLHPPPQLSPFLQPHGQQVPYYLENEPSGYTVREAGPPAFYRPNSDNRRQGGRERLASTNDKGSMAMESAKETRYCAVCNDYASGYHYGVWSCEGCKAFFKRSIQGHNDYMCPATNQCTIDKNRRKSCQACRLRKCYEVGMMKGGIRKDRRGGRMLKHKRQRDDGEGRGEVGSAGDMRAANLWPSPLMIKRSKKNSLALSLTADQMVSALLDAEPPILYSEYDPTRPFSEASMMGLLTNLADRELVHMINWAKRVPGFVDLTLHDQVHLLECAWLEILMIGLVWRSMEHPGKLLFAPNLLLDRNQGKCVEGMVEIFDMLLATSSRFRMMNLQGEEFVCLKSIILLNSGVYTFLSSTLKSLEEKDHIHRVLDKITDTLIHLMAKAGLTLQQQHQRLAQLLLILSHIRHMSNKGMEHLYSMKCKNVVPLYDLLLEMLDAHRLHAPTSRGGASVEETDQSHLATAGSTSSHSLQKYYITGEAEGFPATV
Chain of Thyrotropin receptor (Homo sapiens) (P16473 whole entry, looked up): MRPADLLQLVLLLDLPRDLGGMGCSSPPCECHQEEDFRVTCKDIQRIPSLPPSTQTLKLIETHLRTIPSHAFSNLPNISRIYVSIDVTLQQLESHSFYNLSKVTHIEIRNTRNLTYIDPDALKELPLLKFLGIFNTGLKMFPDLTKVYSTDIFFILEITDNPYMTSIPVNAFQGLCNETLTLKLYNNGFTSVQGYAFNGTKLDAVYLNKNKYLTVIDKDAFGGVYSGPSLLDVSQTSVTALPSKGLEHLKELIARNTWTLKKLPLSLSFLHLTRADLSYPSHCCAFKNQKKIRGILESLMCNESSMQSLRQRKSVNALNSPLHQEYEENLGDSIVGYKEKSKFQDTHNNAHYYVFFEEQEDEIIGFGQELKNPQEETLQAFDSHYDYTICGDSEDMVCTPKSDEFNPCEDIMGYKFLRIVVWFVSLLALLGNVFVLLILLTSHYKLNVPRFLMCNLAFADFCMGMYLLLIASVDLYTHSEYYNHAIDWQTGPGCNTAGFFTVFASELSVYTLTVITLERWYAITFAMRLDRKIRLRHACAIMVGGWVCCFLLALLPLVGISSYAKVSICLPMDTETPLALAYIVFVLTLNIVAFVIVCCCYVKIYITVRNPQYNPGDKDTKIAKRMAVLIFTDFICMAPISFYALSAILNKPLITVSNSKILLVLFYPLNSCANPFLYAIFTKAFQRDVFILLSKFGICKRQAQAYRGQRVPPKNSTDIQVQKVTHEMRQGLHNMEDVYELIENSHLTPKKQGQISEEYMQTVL
Chain of Androgen receptor (Homo sapiens) (P10275 whole entry, looked up): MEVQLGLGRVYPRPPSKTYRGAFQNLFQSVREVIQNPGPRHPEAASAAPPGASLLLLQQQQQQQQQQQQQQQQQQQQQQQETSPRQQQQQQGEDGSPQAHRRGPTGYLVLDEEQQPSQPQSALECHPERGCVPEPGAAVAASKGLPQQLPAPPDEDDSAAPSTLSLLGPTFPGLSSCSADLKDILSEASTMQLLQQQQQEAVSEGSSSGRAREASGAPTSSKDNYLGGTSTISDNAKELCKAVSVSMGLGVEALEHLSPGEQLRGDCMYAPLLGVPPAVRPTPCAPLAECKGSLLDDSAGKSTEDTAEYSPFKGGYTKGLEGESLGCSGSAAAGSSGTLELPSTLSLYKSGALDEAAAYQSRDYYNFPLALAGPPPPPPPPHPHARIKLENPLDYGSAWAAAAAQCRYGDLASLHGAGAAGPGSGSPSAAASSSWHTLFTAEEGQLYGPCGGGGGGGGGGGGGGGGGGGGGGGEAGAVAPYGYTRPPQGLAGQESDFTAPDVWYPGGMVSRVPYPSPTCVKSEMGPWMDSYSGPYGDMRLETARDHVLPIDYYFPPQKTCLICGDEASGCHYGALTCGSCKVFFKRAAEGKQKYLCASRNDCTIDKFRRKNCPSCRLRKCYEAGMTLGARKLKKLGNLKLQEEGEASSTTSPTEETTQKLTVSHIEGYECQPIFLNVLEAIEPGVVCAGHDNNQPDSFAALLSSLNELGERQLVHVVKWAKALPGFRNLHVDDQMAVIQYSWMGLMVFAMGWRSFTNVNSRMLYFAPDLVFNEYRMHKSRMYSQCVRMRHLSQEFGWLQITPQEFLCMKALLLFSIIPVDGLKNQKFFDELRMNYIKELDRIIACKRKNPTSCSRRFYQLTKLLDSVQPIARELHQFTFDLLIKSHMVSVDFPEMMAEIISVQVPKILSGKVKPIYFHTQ

With `O=C(O)c1ccc(-n2nc(-c3ccccc3O)nc2-c2ccccc2O)cc1`, the Potency result in assay [1], in [3], in assay [4], in assay [5], in assay [7] and in assay [8] was “inactive” throughout. Besides, the Potency entry in [9] is “inactive”. In addition, the PLD induction in [2] was -4.07% [at 1.53 µM]. In assay [6], the outcome was inactive.

As for `CCN(CC)CCOC(=O)C(c1ccccc1)C1CCCCC1` (stereo not given), the Potency result in [1], in assay [2], in [3], in assay [4], in assay [11] and in assay [12] was “inactive” each time. The Potency result in assay [13], in [7], in assay [8] and in [9] was “inactive” each time. The compound was called inactive in assay [6]. The Potency in assay [10] was 15 µM (active); in assay [14], 26.6 µM (active).

Consider `O=C1OC(=O)C2C3C=CC(C3)C12` (stereo not given), for which the Potency entry in assay [3], in [4], in assay [15], in assay [5], in assay [10] and in [11] was “inactive” in each case. The Potency result in assay [12], in assay [13], in [7], in assay [8], in assay [16] and in [14] was “inactive” each time. In [6], the outcome was inactive.

In the case of `CCCCc1ncc(/C=C(\Cc2cccs2)C(=O)O)n1Cc1ccc(C(=O)O)cc1`, the Potency result in [1], in assay [2], in assay [3], in assay [5], in [10] and in [7] was “inactive” in each case. Moreover, the Potency entry in [8], in [16] and in assay [14] was “inactive” in each case. For the same compound, the outcome in assay [6] was inactive.

Take `COC(C)(C)CCO`: the Potency entry in assay [4], in assay [15], in assay [5], in [10], in assay [11] and in [12] was “inactive” in each case. Also, the Potency result in [7], in [8], in assay [16] and in [14] was “inactive” in each case. Further, the compound was called inactive in [6].

In the case of `COc1cc2nc(Cl)nc(N)c2cc1OC`, the Potency result in assay [17], in assay [18], in assay [3], in [4], in assay [15] and in assay [5] was “inactive” throughout. Besides, the Potency entry in assay [13], in assay [7], in [19], in assay [8] and in assay [9] was “inactive” throughout. Also, the result in [6] was inactive.

Consider `O=C1[C@H]2CCCC[C@H]2C(=O)N1CCCCN1CCN(c2nsc3ccccc23)CC1`, for which the Potency in assay [2] was 14.1 µM (active); in assay [10], 23.7 µM (active). The Potency entry in assay [3], in assay [4], in assay [11], in assay [8], in assay [9] and in assay [14] was “inactive” throughout. Also, the compound was called inactive in assay [6].

For the compound `Cc1ccc(N=Nc2c(O)c(C(=O)O)cc3ccccc23)c(S(=O)(=O)O)c1`, the results for the Potency in [1], in [5] and in [13] were 11.8 µM (active), 13.3 µM (active) and 23.6 µM (active), respectively. Besides, the Potency entry in [3], in assay [11], in assay [12], in assay [7], in assay [8] and in assay [16] was “inactive” throughout. Besides, in [14], the Potency result was “inactive”. Moreover, the outcome in assay [6] was inactive.

As to `CCCCCCc1ccc(-c2ccc(C#N)cc2)cc1`, the Potency entry in assay [1], in [3], in assay [4], in assay [15], in assay [5] and in [10] was “inactive” throughout. The Potency entry in assay [13], in assay [8], in [16] and in [14] was “inactive” in each case. In assay [6], the compound was called inactive.

Regarding `CC1=CCCC(C)(C)C12CCC(C)O2` (stereo not given), the Potency result in assay [1], in assay [3], in [4], in [15], in assay [5] and in assay [11] was “inactive” in each case. Moreover, the Potency result in assay [12], in [7], in [8] and in [16] was “inactive” throughout. Further, in [6], the result was inactive.

On to `OC[C@H]1O[C@@H](OCCc2ccc(O)cc2)[C@H](O)[C@@H](O)[C@@H]1O`, for which the Potency result in [18], in assay [2], in assay [3], in assay [4], in assay [15] and in assay [5] was “inactive” in each case. The Potency entry in assay [10], in [11], in [12], in assay [13], in assay [7] and in assay [8] was “inactive” each time. Further, the Potency entry in assay [9] is “inactive”. In [6], the outcome was inactive.

On to `COc1ccc(S(=O)(=O)N2C(=O)[C@@](c3ccccc3OC)(N3C[C@H](O)C[C@H]3C(=O)N(C)C)c3cc(Cl)ccc32)c(OC)c1`, for which the Potency in [17] is 54.5 µM (active); in assay [5], 9.69 µM (active); in [10] it was 15.4 µM (active); in [13] it was 54.5 µM (active). Further, the Potency entry in [4], in assay [19], in assay [8], in assay [9], in [16] and in assay [14] was “inactive” throughout. Also, the compound was called inactive in assay [6].

Turning to `O=C(O)C(S)C(S)C(=O)O` (stereo not given), the Potency result in assay [1], in [2], in assay [3], in assay [4], in assay [15] and in assay [5] was “inactive” each time. The Potency result in assay [10], in assay [11], in assay [12], in [13], in [7] and in [8] was “inactive” in each case. Moreover, the compound was called inactive in [6].

Turning to `Nc1cccc(S(=O)(=O)c2cccc(N)c2)c1`, the Potency result in assay [1], in assay [3], in assay [5], in assay [10], in assay [11] and in assay [13] was “inactive” throughout. In addition, the Potency entry in [7], in assay [8], in [9], in assay [16] and in assay [14] was “inactive” throughout. The outcome in [6] was inactive.
